Compound activity: PubChem, several laboratories
Sampled rows, rich in hits. Any-hit rate of the full collection: about 2.3%.
Calb FLC = C. albicans growth inhibition with fluconazole, primary screen, CaCi-2 strain, Alamar Blue fluorescence | AID 1979, 2009 | C. albicans CaCi-2 (fluconazole-resistant clinical isolate) + fluconazole, 48 h | 300,000 tested, 0.57% active | growth inhibition, % (concentration not given with the values);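 active = growth inhibition above about 58% in most replicates, limit read from the data, passing the limit was not always enough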;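 also: all wells also contain fluconazole at 8 µg/ml as a sub-toxic cotreatment; 0% = median of DMSO wells and 100% = median of geldanamycin control wells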
Rin1-Abl PPI inh = inhibitors of Rin1-Abl protein binding, primary screen, biochemical, TR-FRET; Tyrosine-protein kinase ABL1 (Homo sapiens) + Ras and Rab interactor 1 (Homo sapiens), …; inhibition, % at 7.35 µM; 360,000 tested, 0.4% active; in the data active = inhibition above about 5%, passing the limit was not always enough
IDE act = human IDE activators in live cells, primary screen, fluorescence polarization, HEK cells, FAbeta-B substrate. 340,000 tested, 0.073% active. FAbeta-B cleavage; 0% vehicle, 100% cell-free pure enzyme wells. activation, % at 5.96 µM. Insulin-degrading enzyme (Homo sapiens), P14735;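 active = activation above the mean of all tested compounds plus 3 SD, set per screening campaign, cut at about 17% in these data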
IDE inh = human IDE inhibitors in live cells, primary screen, fluorescence polarization, HEK cells, FAbetaB substrate | FAbetaB cleavage | inhibition, % at 5.59 µM | 320,000 tested, 0.41% active;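 active = percent inhibition above the average of all tested compounds plus 3 SD, set per screening campaign, cut at about 16% in these data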;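 also: IDE supplied by intact live HEK cells; FP after avidin binding of uncleaved biotin substrate so inhibition keeps polarization high; 0% = DMSO wells and 100% = 60 µM reference IDE inhibitor Ii1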
TPT1 inhibitor = Candida albicans TPT1 enzyme inhibitors, primary screen, biochemical, fluorescence polarization; tRNA 2'-phosphotransferase TPT1 (Candida albicans SC5314); recombinant caTPT1, FP RNA substrate dephosphorylation; inhibition, % at 5 µM; 300,000 tested, 0.81% active;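 active = inhibition above the mean of all tested compounds plus 3 SD, set per screening campaign, cut at about 24% in these data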;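 also: plate controls were DMSO alone for no effect and ferristatin control at 100 nM for full effect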
Rpn11 block = Rpn11 (PSMD14) deubiquitinase inhibitors, primary screen, biochemical, fluorescence polarization, uHTS | inhibition, % at 20 µM | AID 588493, 2011 | human 26S proteasome, Ub4-pepOG fluorescence polarization; 20S core pre-blocked with epoxomicin | 360,000 tested, 0.59% active | 26S proteasome non-ATPase regulatory subunit 14 (Homo sapiens), O00487;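 active = inhibition at 20 µM, scaled to each plate's controls, above about 33%, limit read from the data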
Target sequence (O00487 whole entry, looked up): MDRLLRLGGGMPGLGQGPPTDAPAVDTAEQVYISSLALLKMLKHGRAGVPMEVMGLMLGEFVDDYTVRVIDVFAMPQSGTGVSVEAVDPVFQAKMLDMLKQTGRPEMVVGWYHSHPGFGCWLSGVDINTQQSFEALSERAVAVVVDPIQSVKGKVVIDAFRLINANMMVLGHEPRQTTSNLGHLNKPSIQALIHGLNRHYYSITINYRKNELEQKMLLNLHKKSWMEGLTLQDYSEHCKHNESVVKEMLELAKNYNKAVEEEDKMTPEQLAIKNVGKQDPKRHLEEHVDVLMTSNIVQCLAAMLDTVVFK
caTPT1 confirm = Candida albicans TPT1 inhibitors, confirmation, biochemical, fluorescence polarization, triplicate | inhibition, % at 5 µM | AID 2149, 2009 | recombinant caTPT1, RNase T1 coupled | shares compounds with TPT1 inhibitor | 2,400 tested, 74% active;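 active = inhibition above the primary screen limit, the mean inhibition of all tested compounds plus 3 SD, cut at about 25% in these data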
RNase T1 inh = RNase T1 inhibitors, counter-screen for TPT1 inhibitor project, biochemical, fluorescence polarization | shares compounds with TPT1 inhibitor | 2,400 tested, 83% active | AID 2153, 2009 | inhibition, % at 5 µM | RNase T1 cleavage, 1536-well;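 active = inhibition above the solvent-only control well mean plus 3 SD, limit set per screening run, cut at about 23% in these data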;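 also: plate controls were DMSO wells with enzyme for no effect and wells without RNase T1 for full effect; inhibitors block cleavage so intact labeled substrate keeps polarization high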
Target sequence (P00651 whole entry, looked up): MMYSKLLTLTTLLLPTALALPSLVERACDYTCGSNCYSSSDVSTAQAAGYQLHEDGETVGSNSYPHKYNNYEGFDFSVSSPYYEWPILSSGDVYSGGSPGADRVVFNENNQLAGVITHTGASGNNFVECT
* marks the source's active call; other numbers are inactive results; · = no result given.

SMILES	Calb FLC	Rin1-Abl PPI inh	IDE act	IDE inh	TPT1 inhibitor	Rpn11 block	caTPT1 confirm	RNase T1 inh
O=c1oc2c(O)c(O)cc3c(=O)oc4c(O)c(O)cc1c4c23	·	60.5*	6.2	-5.9	81.5*	39.2	91.8*	16.7
COc1ccc(C)cc1N(CC(=O)Nc1ccc(S(=O)(=O)N2CCOCC2)cc1)S(C)(=O)=O	-7.3	1.9	0.5	0.3	-3.6	8.1	·	·
CCOc1cc2[nH]c(=S)n(CCN3CCCCC3CC)c(=O)c2cc1OCC (configuration not stated)	-7.1	0.2	5.2	3.8	-1.4	6.8	·	·
CCOC(=O)c1c(Nc2ccc(Cl)cc2)sc(/C=C2\C=Nc3ccccc32)c1O	4.3	0.2	4.3	5.1	35.6*	·	45.7*	54.4*
CCOc1ccc(S(=O)(=O)N2CCOCC2)cc1NC(=O)CCN1C(=O)NC2(CCCC2)C1=O	·	-5.4	·	·	·	-5.2	·	·
Cc1ccc(S(=O)(=O)NNc2nnc(C)c(=O)[nH]2)cc1	18.0	-0.2	0.0	4.0	51.2*	1.1	3.5	6.0
O=[N+]([O-])c1ccc(CSc2ccc(S(=O)(=O)N3CCOCC3)cn2)cc1	·	1.1	0.0	·	·	1.1	·	·
Cc1cc(/C=C2/SC(=S)N(c3cccc(C(F)(F)F)c3)C2=O)c(C)n1-c1cccnc1	3.7	3.0	-2.4	3.5	87.7*	37.1	91.6*	98.9*
CCC1C/C(=C/c2ccco2)C(=O)/C(=C/c2ccco2)C1 (configuration not stated)	·	·	·	-4.6	68.0*	·	75.2*	80.2*
Cc1ccc(OCC(=O)Nc2ccc(S(=O)(=O)Nc3ccccn3)cc2)c(C)c1	1.5	-3.7	0.4	2.9	35.7*	-1.4	3.2	6.1
O=[N+]([O-])c1ccccc1CN1CCN(S(=O)(=O)Cc2ccccc2)CC1	1.7	1.8	1.4	-3.3	0.8	-10.4	·	·
COc1cccc(OCC(=O)Nc2ccncc2)c1	4.4	2.9	2.4	-1.1	-2.6	0.0	·	·
CC(=O)N1CCN(c2nnc(-c3ccccc3)c3ccccc23)CC1	8.9	-2.6	-1.1	0.5	2.5	-2.0	·	·
COc1ccc(/C=N\Nc2ccc([N+](=O)[O-])cc2)c(C(=O)O)c1OC	-11.1	-2.0	1.3	6.7	37.7*	-8.3	46.1*	60.5*
CCN1c2ccc(S(=O)(=O)N3CCOCC3)cc2N(Cc2ccc(OC)cc2)C1C (configuration not stated)	-14.4	0.0	-6.4	1.8	31.9*	10.0	48.3*	59.4*
CCOc1ccccc1C(=O)n1nc2nc(C)cc(C)c2c1N	1.3	0.1	5.8	-2.7	44.3*	1.7	2.7	6.8
CCN(CC)CCC(=O)Nc1cccc2c1C(=O)c1ccccc1C2=O	-16.1	-11.1	·	0.7	-12.5	-105.4	·	·
COc1cccc(-c2cn3nc(C)c(C)nc3n2)c1	2.7	-1.2	2.6	1.1	45.4*	27.5	45.4*	55.4*
CC1CC1c1ccc(/C=C(\C#N)C(=O)Nc2ccc(Cl)cc2)o1 (configuration not stated)	4.9	2.2	-3.5	0.0	-1.1	13.7	·	·
COc1ccc(N=Cc2c(O)[nH]c3ccccc23)cc1	4.8	-2.3	0.8	-1.9	1.8	1.7	·	·
COc1cc(/C=C2/C(=O)CNC2=O)ccc1O	-2.7	-6.7	3.0	-0.9	29.9*	21.5	54.6*	77.1*
O/C(=C\c1ccc2ccccc2n1)c1ccc(O)cc1O	2.4	-3.8	-19.6	11.4	98.0*	·	109.9*	107.9*
Cc1nnc(SCC(=O)Nc2sc3c(c2C(=O)c2ccccc2)CCCC3)s1	17.6	5.6	4.0	15.0	-2.8	-7.8	·	·
